From PubChem BioAssay AID1159580 (chemical genetic matrix, 2015)
The whole screen tested about 5,500 compounds, of which about 2,000 (36%) were called active. Not shown: some 18% with an inconclusive outcome. No stated cut-off is given here; in the data, active means normalized growth mostly below about 0.91 (no sharp cut-off); inconclusive means no clear call, values can overlap the other calls; inactive means mostly above about 0.92. The list shows a part of the results.

Test: chemical genetic growth profiling, strain panel (AID 1159580);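 further: tested at 20 µM; growth read once vehicle control cultures reached saturation at 30 °C; 1 = growth at the plate median or of vehicle wells; lower values mean less growth of the strain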
Details: growth OD
[1] = S. cerevisiae deletion strains, locus YAL013W, strain DEP1, active compounds read low
[2] = S. cerevisiae deletion strains, locus YBR229C, strain ROT2, active compounds read low
[3] = S. cerevisiae deletion strains, locus YDL101C, strain DUN1, active compounds read low
[4] = S. cerevisiae deletion strains, locus YDR150W, strain NUM1, active compounds read low
[5] = S. cerevisiae deletion strains, locus YEL061C, strain CIN8, active compounds read low
[6] = S. cerevisiae deletion strains, locus YGR078C, strain PAC10, active compounds read low
[7] = S. cerevisiae deletion strains, locus YHR030C, strain SLT2, active compounds read low
[8] = S. cerevisiae deletion strains, locus YHR087W, strain rtc3, active compounds read low
[9] = S. cerevisiae deletion strains, locus YJR043C, strain POL32, active compounds read low
[10] = S. cerevisiae deletion strains, locus YJR075W, strain HOC1, active compounds read low
[11] = S. cerevisiae deletion strains, locus YLR039C, strain RIC1, active compounds read low
[12] = S. cerevisiae deletion strains, locus YLR058C, strain SHM2 (second series), active compounds read low
[13] = S. cerevisiae deletion strains, locus YLR085C, strain ARP6, active compounds read low
[14] = S. cerevisiae deletion strains, locus YLR262C, strain YPT6, active compounds read low
[15] = S. cerevisiae deletion strains, locus YML094W, strain GIM5, active compounds read low
[16] = S. cerevisiae deletion strains, locus YMR219W, strain ESC1, active compounds read low
[17] = S. cerevisiae deletion strains, locus YMR263W, strain SAP30, active compounds read low
[18] = S. cerevisiae deletion strains, locus YNL153C, strain GIM3, active compounds read low
[19] = S. cerevisiae deletion strains, locus YNL298W, strain CLA4 (second series), active compounds read low
[20] = S. cerevisiae deletion strains, locus YNL322C, strain KRE1, active compounds read low
[21] = S. cerevisiae deletion strains, locus YNR030W, strain Alg12, active compounds read low
[22] = S. cerevisiae deletion strains, locus YPL055C, strain LGE1, active compounds read low
[23] = S. cerevisiae deletion strains, locus YPL241C, strain CIN2, active compounds read low
[24] = S. cerevisiae deletion strains, locus YPR135W, strain CTF4, active compounds read low
[25] = S. cerevisiae strains, strain wild type, active compounds read low
[26] = S. cerevisiae deletion strains, locus YJL187C, strain SWE1, active compounds read low
[27] = S. cerevisiae deletion strains, locus YDL134C, strain PPH21, active compounds read low
[28] = S. cerevisiae deletion strains, locus YKL190W, strain CNB1, active compounds read low

Measured: normalized growth

COC(=O)c1ccc(C(=O)OC)nc1
inactive: [1] 1 | [2] 0.994 | [3] 0.977 | [4] 0.976 | [5] 0.999 | [6] 0.997 | [7] 0.982 | [8] 0.995 | [9] 1 | [10] 0.993 | [11] 0.973 | [12] 1 | [13] 1.01 | [14] 0.984 | [15] 0.942 | [16] 0.998 | [17] 1.02 | S. cerevisiae deletion strains, locus YNL128W, strain TEP1, active compounds read low 0.987 | [18] 1 | [19] 1 | [20] 0.992 | [21] 0.998 | [22] 0.991 | [23] 0.949 | [24] 0.967 | [25] 0.989

CC/C(=N/Oc1ccc(C(F)(F)F)cn1)c1ccc(-c2ccccc2F)cc1
inactive: [1] 1.01 | [2] 1.01 | [3] 0.995 | [4] 0.981 | [5] 0.992 | [6] 1.01 | [7] 1.12 | [8] 1.02 | [26] 0.999 | [9] 0.987 | [10] 0.991 | [11] 1.03 | [12] 0.999 | [13] 1.04 | [14] 1.03 | [15] 1.01 | [16] 1 | [17] 0.996 | [18] 1 | [19] 1.05 | [20] 0.986 | [21] 1.02 | S. cerevisiae deletion strains, locus YOL006C, strain TOP1, active compounds read low 1.06 | [22] 0.984 | [23] 1.01 | [24] 1.05 | [25] 1.02

COC(=O)c1ccc(-c2ccccc2F)cc1
active: [7] 0.681 | [28] 0.857 | [13] 0.696 | [25] 0.901
inactive: [1] 0.984 | [2] 0.982 | [3] 0.987 | [27] 0.974 | [4] 0.971 | [5] 0.927 | [6] 0.962 | [8] 0.968 | [26] 0.961 | [9] 0.94 | [10] 0.893 | [11] 0.796 | [12] 0.99 | [14] 0.929 | [15] 0.958 | [16] 0.991 | [17] 0.971 | [18] 0.968 | [19] 0.897 | [20] 0.999 | [21] 0.957 | [22] 0.917 | [23] 0.89 | [24] 0.786

CN(C)c1ccc(/C=N\NC(=O)CCc2ccc(O)cc2)c(Cl)c1
inactive: [1] 1.01 | [2] 0.998 | [3] 1.05 | [27] 1.01 | [4] 1.01 | [5] 0.974 | [6] 1.02 | [7] 0.992 | [8] 0.995 | [9] 1.01 | [10] 1.01 | [28] 1.01 | [11] 0.951 | [12] 1.01 | [13] 0.999 | [14] 0.946 | [15] 0.974 | [16] 1.01 | [17] 1.02 | S. cerevisiae deletion strains, locus YMR307W, strain GAS1, active compounds read low 0.97 | [18] 1 | [19] 0.999 | [20] 1.01 | [21] 1.01 | [22] 0.985 | [23] 0.967 | [24] 1.01
